Tests used:
Experiment in all cases: log2 ratio of Biotin-Ahx-Ub-VS probe labelling (fragment/DMSO); higher = less target engagement (more negative = stronger competition), active = hit call of the paper (q ≤ 0.05, log2 ratio ≤ -1)
Conditions in all cases: compound concentration: 200 uM; treatment time: 3 h
USP42 = molecular target: T1, USP42 (UniProt Q9H9J4)
T1 sequence (whole entry): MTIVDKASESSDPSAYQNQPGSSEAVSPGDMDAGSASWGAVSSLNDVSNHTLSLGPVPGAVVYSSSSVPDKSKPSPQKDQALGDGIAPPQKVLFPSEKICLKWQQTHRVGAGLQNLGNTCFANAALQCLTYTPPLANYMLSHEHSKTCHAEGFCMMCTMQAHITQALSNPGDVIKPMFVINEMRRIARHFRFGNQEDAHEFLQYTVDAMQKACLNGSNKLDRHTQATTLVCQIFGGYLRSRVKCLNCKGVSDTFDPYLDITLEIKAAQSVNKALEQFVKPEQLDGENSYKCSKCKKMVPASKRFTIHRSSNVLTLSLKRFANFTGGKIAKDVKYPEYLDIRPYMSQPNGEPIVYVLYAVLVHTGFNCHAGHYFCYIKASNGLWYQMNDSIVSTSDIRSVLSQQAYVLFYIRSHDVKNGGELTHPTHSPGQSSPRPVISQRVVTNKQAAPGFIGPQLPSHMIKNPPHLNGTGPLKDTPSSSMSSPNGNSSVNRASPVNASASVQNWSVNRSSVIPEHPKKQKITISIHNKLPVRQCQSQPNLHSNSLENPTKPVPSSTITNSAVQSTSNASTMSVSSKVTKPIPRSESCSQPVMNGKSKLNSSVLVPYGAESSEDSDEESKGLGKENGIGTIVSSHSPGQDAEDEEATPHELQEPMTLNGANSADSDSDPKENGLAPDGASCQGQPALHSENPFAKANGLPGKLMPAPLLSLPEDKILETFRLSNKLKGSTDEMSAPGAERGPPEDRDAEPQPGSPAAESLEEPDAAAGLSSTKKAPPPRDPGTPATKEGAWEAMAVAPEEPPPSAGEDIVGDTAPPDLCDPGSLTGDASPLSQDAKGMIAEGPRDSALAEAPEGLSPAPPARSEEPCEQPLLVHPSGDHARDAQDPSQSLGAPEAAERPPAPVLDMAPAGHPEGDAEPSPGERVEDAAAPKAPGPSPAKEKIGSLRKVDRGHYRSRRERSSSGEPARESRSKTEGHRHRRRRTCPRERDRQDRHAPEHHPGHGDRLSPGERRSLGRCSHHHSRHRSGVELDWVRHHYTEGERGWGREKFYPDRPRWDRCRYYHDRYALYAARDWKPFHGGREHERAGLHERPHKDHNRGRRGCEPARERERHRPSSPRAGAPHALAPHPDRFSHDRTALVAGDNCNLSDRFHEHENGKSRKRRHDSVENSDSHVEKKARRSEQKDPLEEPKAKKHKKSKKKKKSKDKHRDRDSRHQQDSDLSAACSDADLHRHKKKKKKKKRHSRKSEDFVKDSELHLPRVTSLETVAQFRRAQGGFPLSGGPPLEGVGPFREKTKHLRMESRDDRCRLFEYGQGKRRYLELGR
Outline: (§1)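 Each value is an average log2 ratio of fragment to vehicle, tested by unpaired t-test. The underlying Spectronaut label-free quantities were global-median-normalised, and only proteins with ≥2 unique peptides were included. Triplicate HEK293T lysate samples (495 µg) were exposed to fragment at 200 µM or vehicle for 3 h, then to Biotin-Ahx-Ub-VS at 0.5 µM final for 1 h, before NeutrAvidin enrichment of labelled DUBs, LysC and trypsin digestion, and diaPASEF LC-MS/MS.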

USP46 = USP46 (UniProt P62068)
Outline: as §1

USP47 = molecular target: T2, USP47 (UniProt Q96K76)
T2 sequence (whole entry): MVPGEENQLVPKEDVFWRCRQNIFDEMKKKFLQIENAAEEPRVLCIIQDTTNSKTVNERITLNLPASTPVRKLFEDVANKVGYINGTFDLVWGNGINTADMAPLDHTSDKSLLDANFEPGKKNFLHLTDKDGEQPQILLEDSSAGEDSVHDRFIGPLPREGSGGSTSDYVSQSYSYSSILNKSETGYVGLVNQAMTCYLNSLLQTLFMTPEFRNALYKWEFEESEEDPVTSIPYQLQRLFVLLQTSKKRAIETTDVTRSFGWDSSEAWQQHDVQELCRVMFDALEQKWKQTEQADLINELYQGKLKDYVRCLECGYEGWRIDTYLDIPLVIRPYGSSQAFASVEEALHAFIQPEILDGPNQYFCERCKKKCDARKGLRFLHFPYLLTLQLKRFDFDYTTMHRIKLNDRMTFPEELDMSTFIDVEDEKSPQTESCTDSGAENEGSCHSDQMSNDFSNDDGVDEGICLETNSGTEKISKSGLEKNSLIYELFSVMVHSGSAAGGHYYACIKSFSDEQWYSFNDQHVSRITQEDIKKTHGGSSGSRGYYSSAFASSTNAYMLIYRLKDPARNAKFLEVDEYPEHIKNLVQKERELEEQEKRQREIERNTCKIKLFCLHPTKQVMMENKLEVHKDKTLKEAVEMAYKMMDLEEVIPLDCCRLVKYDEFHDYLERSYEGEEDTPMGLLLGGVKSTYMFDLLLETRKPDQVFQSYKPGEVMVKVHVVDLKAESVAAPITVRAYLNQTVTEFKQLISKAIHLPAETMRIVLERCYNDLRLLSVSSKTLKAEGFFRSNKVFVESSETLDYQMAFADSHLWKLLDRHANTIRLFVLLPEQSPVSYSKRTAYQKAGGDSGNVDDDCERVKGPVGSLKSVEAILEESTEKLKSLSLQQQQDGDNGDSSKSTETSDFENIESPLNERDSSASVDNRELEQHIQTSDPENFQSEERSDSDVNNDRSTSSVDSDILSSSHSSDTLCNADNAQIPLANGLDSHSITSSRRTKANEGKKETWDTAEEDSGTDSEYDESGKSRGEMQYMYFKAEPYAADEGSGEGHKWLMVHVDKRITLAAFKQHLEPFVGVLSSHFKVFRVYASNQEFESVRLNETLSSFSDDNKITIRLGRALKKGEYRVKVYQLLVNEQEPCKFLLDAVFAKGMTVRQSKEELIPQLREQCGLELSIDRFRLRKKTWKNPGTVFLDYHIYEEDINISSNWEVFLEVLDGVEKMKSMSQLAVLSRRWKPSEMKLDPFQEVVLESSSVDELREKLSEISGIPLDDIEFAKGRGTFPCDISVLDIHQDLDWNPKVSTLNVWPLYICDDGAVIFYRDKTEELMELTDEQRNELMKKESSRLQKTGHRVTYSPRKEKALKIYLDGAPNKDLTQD
Outline: as §1

USP48 = molecular target: T3, USP48 (UniProt Q86UV5)
T3 sequence (whole entry): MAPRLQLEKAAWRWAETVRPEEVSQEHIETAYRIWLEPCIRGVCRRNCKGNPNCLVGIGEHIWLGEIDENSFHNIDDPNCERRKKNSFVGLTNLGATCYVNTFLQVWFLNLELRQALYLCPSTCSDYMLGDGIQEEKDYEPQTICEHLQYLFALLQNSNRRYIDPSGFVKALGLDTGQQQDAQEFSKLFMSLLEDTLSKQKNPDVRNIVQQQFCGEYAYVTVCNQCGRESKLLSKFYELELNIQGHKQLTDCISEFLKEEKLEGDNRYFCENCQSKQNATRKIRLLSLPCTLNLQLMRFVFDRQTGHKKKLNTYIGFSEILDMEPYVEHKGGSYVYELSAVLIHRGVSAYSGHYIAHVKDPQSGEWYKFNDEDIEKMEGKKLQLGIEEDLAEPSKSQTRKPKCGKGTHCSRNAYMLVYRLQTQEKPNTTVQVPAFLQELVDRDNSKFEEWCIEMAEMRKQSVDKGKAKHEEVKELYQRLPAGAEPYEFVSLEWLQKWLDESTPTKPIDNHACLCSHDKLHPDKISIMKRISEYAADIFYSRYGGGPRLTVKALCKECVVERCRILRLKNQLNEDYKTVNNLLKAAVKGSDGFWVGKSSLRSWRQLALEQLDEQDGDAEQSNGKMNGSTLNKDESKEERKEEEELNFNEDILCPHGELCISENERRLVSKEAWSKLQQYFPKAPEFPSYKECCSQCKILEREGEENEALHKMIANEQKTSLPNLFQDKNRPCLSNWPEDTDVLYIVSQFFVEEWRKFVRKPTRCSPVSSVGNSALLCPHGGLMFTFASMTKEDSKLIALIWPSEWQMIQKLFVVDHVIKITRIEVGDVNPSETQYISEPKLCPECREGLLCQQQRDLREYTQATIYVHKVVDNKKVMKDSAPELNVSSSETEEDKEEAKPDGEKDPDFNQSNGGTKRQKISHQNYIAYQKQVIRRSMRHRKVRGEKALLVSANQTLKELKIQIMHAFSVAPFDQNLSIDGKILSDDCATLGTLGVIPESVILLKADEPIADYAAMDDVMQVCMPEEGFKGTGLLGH
Outline: as §1

USP5 = molecular target: T4, USP5 (UniProt P45974)
T4 sequence (whole entry): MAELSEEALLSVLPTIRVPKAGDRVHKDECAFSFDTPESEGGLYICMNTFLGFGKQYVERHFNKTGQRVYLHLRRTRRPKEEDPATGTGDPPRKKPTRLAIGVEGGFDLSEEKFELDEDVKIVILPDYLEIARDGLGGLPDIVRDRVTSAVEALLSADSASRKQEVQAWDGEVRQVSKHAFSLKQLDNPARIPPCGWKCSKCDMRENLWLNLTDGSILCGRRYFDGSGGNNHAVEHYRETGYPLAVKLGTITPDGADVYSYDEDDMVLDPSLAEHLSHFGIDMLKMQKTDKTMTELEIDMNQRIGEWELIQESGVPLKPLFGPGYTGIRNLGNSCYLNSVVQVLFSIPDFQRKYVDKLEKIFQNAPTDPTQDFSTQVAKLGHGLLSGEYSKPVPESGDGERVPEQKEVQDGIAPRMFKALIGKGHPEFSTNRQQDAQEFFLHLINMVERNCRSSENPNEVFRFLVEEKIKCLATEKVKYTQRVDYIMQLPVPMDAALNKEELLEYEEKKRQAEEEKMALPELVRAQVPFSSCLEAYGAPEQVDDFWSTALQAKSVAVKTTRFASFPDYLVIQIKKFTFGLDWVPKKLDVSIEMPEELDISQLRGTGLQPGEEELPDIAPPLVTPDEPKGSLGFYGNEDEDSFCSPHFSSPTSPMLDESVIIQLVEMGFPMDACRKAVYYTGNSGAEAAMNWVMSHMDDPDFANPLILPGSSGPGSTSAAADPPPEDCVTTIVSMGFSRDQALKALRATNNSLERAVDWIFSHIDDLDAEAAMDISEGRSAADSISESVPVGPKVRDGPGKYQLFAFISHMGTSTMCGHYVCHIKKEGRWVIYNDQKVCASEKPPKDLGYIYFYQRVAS
Outline: as §1

USP54 = USP54 (UniProt Q70EL1)
Outline: as §1

USP7 = USP7 (UniProt Q93009)
Outline: as §1

USP8 = molecular target: T5, USP8 (UniProt P40818)
T5 sequence (whole entry): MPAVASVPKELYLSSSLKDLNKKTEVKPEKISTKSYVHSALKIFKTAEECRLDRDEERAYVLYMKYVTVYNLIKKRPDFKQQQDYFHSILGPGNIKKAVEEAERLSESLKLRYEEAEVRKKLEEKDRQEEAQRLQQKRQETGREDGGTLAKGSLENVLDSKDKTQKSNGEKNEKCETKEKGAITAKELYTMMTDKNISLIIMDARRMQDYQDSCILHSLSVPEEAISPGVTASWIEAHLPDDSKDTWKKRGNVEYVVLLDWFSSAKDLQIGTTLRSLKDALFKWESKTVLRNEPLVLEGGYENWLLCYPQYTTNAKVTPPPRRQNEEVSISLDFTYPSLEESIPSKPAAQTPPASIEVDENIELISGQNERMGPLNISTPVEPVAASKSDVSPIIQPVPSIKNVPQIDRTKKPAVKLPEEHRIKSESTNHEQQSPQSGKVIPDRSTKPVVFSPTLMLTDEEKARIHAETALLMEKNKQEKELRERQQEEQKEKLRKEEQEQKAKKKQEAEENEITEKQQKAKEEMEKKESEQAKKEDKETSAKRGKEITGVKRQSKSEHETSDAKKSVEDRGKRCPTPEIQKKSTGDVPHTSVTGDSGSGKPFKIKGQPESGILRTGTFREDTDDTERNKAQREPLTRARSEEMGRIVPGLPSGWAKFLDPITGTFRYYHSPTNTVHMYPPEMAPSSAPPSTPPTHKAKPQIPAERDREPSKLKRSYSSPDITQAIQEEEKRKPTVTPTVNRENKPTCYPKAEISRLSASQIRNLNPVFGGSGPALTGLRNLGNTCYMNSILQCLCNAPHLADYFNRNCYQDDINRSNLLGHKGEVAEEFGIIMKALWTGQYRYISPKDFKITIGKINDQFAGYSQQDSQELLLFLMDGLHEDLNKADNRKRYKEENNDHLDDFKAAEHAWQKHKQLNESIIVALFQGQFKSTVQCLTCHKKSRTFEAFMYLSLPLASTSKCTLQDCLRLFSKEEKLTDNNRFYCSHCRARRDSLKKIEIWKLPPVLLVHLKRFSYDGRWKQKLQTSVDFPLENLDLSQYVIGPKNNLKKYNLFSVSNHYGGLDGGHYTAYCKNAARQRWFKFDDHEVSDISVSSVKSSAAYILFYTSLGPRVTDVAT
Outline: as §1

USP9X = USP9X (UniProt Q93008)
Outline: as §1

UniProt O00487 = molecular target: UniProt O00487
Outline: as §1

Measured: log2 ratio of Biotin-Ahx-Ub-VS probe labelling

Sequence of USP54 (Q70EL1 whole entry): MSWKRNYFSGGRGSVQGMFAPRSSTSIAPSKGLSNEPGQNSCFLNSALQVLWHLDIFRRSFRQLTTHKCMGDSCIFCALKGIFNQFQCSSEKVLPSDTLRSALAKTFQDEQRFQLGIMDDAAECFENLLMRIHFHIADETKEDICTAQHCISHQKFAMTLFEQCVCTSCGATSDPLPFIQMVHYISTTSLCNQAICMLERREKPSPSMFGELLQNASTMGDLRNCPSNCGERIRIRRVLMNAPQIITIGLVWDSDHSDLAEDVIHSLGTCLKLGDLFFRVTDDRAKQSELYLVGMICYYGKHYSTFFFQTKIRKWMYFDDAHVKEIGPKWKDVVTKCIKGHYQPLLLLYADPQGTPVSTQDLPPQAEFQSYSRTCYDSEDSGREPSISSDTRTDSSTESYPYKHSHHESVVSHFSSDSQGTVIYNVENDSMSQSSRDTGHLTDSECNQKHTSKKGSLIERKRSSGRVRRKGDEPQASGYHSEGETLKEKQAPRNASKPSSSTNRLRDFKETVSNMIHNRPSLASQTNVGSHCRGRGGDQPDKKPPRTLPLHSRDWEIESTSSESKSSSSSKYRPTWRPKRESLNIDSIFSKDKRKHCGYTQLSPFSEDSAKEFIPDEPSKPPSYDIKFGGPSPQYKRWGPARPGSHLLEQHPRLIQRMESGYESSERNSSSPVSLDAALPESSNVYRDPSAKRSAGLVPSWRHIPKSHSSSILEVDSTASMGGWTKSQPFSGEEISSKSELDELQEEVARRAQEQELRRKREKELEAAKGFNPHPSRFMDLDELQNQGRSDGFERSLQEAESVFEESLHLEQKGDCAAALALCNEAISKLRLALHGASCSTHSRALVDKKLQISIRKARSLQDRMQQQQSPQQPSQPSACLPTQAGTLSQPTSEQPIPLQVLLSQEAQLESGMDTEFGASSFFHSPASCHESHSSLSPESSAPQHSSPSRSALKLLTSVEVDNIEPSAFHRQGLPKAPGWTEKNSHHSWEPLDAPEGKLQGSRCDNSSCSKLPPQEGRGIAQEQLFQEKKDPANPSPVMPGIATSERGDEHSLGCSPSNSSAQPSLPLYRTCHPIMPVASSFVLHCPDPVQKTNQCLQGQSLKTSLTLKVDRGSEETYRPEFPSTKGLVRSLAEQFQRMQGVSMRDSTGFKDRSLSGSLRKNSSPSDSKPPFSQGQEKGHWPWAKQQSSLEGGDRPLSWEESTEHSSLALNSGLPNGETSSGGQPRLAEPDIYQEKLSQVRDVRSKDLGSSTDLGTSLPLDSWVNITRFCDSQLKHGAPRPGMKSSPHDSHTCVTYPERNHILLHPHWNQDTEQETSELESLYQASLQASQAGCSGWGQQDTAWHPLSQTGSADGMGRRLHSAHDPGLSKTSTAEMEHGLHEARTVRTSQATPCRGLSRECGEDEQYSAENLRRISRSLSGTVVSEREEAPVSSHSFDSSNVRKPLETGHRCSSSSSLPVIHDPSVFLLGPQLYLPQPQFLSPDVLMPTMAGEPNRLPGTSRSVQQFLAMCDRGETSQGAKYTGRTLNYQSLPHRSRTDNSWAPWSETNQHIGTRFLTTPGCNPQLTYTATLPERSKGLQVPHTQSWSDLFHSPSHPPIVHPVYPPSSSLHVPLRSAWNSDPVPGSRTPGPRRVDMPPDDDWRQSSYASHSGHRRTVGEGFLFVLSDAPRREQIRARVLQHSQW
Sequence of USP7 (Q93009 whole entry, looked up): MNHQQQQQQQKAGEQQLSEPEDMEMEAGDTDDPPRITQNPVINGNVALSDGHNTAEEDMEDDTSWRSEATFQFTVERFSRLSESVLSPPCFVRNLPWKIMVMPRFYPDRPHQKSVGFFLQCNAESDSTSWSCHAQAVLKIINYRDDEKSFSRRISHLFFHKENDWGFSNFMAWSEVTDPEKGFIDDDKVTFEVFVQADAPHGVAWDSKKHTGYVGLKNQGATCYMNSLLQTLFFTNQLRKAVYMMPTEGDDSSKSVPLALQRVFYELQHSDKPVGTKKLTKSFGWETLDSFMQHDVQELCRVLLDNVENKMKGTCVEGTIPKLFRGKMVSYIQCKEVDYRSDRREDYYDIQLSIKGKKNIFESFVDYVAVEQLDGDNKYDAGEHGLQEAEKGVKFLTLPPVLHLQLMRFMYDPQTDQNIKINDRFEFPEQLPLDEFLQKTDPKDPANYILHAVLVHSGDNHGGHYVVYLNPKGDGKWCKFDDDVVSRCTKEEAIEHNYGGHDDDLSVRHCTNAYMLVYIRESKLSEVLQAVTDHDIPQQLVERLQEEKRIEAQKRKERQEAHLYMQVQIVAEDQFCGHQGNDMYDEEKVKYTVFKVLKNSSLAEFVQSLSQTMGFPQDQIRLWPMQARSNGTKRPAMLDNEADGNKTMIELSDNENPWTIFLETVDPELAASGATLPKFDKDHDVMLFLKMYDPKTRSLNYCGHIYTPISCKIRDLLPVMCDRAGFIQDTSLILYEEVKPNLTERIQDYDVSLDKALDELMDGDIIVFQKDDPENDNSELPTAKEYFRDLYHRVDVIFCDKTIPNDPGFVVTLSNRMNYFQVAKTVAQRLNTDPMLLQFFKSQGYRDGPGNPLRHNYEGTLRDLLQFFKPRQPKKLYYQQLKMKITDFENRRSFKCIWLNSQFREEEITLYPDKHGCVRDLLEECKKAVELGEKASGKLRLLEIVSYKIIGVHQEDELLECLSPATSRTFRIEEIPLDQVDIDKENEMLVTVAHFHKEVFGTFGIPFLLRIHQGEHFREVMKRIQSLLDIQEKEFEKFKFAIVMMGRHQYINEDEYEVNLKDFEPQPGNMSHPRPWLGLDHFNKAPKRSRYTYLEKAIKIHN
Sequence of USP46 (P62068 whole entry): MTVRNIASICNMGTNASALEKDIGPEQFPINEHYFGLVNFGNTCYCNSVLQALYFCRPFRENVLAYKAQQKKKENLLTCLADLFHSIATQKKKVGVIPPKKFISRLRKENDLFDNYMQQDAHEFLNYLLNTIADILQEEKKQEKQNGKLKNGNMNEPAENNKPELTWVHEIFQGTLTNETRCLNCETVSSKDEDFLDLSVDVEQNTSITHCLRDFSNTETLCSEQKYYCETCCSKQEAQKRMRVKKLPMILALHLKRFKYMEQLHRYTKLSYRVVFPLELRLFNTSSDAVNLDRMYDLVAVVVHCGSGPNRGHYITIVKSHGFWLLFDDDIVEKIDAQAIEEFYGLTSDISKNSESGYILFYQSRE
Sequence of UniProt O00487 (O00487 whole entry): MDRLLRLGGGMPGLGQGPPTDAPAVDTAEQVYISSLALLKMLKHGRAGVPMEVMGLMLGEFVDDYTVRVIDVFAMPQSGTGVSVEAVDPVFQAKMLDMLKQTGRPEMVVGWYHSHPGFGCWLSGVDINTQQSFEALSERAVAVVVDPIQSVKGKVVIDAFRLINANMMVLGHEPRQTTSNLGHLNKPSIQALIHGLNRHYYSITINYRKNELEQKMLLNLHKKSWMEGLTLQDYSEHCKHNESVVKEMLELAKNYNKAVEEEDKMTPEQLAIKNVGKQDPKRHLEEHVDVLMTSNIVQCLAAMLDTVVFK

CN(CCC(O)c1ccc(Br)cc1)C(=O)CCl (stereo not given)
inactive: USP42 0.556 | USP46 -0.218 | USP47 -0.526 | USP48 -0.691 | USP5 -0.00644 | USP54 0.00894 | USP7 -0.612 | USP8 -0.072 | USP9X -0.275 | UniProt O00487 -0.00696

— the supplement of paper PMC11732987, “Enantioselective OTUD7B fragment discovery through chemoproteomics screening and high-throughput optimisation” (Communications Chemistry, 2025)
